Most compounds without a hit are left out; they make up all but 0.5% or so of the library.
AddAB inh: less growth of phage-infected E. coli with AddAB; E. coli expressing H. pylori AddAB, absorbance growth; inhibition, % at 11.9 µM; actives 0.29% (n = 330,000); in the data active = inhibition above about 12%;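 also: 0% = vehicle wells of infected cells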
E coli growth-1: counter-screen for AddAB inhibitors: E. coli growth inhibition; inhibition, % at 11.9 µM; E. coli V3065 growth, OD600 absorbance, 18 h; AID 449728; actives 0.27% (n = 330,000);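 active = inhibition above the campaign's mean inhibition across all tested compounds plus 3 SD, cut at about 9.9% in these data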;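 also: uninfected addAB+ strain grown without phage in ampicillin broth; 0% = DMSO wells and 100% = ciprofloxacin 0.95 µg/ml wells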
phage Ecoli inh: E. coli growth loss with phage present; growth absorbance; inhibition, % at 11.9 µM; actives 0.26% (n = 360,000); AID 651602; in the data active = inhibition above about 11%
Tat transport: E. coli Tat transport inhibition; E. coli MC4100 TorA-mCherry Tat export, fluorescence; inhibition, % at 10 µM; actives 0.036% (n = 340,000); AID 488895;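 active = mean replicate inhibition at least 50% and at least half of replicates individually reaching 50%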;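 also: exported cargo escapes ClpAP degradation while cytoplasmic cargo is degraded and loses fluorescence; 0% = median of neutral control wells and 100% = median of NaSCN control wells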
E coli growth-2: E. coli growth inhibition | Escherichia coli growth, OD600, 23 h; active compounds read low | OD600 absorbance (test concentration not listed) | actives 0.21% (n = 330,000);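 active = OD600 absorbance below the run mean of sample wells minus 3.6 SD, in any replicate, cut at about 0.56 in these data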
RecBCD conf: growth loss of phage-infected V66 E. coli, RecBCD confirmation screen | shares compounds with phage Ecoli inh | E. coli V66 + T4 2- phage, growth OD | inhibition, % at 11.9 µM | actives 45% (n = 890) | AID 651982;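 active = mean inhibition over triplicates exceeding the hit threshold derived in the original primary screen, cut at about 11% in these data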
Ecoli viability: inhibits E. coli viability, flagging RecBCD hits as nonselective | inhibition, % at 11.9 µM | shares compounds with phage Ecoli inh | absorbance (OD) growth | AID 651983 | actives 29% (n = 890); in the data active = inhibition above about 20%;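 also: E. coli strain V66 grown with compound alone and no phage infection; 0% = bacteria with DMSO vehicle only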
AddAB phage OD: growth loss of phage-infected AddAB E. coli, RecBCD counter-screen; shares compounds with phage Ecoli inh; inhibition, % at 11.9 µM; actives 45% (n = 890); E. coli expressing H. pylori AddAB + T4 phage, OD growth; gene 2 mutant T4, recBCD-deleted host;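 active = mean inhibition above the solvent-only control wells' mean plus 3 SD, cut at about 22% in these data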;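 also: higher means less bacterial growth from phage killing when AddAB is blocked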
The depositor's hits bear a star.

Screening O=C(CC1CC=CCCC(Cc2ccc(F)cc2)C(=O)OC(c2ccccc2)CNC1=O)NCCO (stereo unspecified) returned E coli growth-2 0.649.
`COc1cccc(C2c3c(oc4ccccc4c3=O)C(=O)N2CCCN2CCOCC2)c1` (stereo unspecified) gave AddAB inh 1.6, E coli growth-1 2.1, phage Ecoli inh 15.2*, Tat transport 28.8, E coli growth-2 0.676, RecBCD conf -2.1, Ecoli viability -1.8 and AddAB phage OD -5.9.
Screening CCSCCc1nnc(NC(=O)Nc2cccc(C(F)(F)F)c2)s1 returned AddAB inh 5.0, E coli growth-1 5.1, phage Ecoli inh 11.0*, Tat transport -7.8, E coli growth-2 0.695, RecBCD conf 4.2, Ecoli viability 6.5 and AddAB phage OD 5.0.
For CC(NC(=O)C1CCCCC1)C(c1cccs1)N1CCOCC1 (stereo unspecified) the results were AddAB inh 0.7, E coli growth-1 -1.6, phage Ecoli inh 96.5*, Tat transport -0.2, E coli growth-2 0.75, RecBCD conf 2.1, Ecoli viability 1.7 and AddAB phage OD 1.6.
CNC(CC(C)C)C(=O)NC1C(=O)NC(CC(N)=O)C(=O)NC2C(=O)NC3C(=O)NC(C(=O)NC(C(=O)O)c4cc(O)cc(O)c4-c4cc3ccc4O)C(O)c3ccc(c(Cl)c3)Oc3cc2cc(c3OC2OC(CO)C(O)C(O)C2OC2CC(C)(N)C(O)C(C)O2)Oc2ccc(cc2Cl)C1O (stereo unspecified) was read as AddAB inh -1.9, E coli growth-1 1.3, phage Ecoli inh 11.4*, Tat transport -34.8, RecBCD conf 4.2, Ecoli viability 7.6 and AddAB phage OD 15.3.
O=C(/C(=N/N=C/c1ccc(O)c(O)c1O)c1ccccc1)c1ccccc1 was read as AddAB inh 7.5, E coli growth-1 5.9, phage Ecoli inh 11.6*, Tat transport 5.5, RecBCD conf 6.5, Ecoli viability 6.5 and AddAB phage OD 7.0.
For O=C(NN=Cc1ccc(Sc2ccccn2)o1)c1cccc([N+](=O)[O-])c1 the results were E coli growth-2 0.715.
CCN1CCN(C(=O)C2=CC(c3ccc(C)cc3)=NS(=O)(=O)N2C)CC1 was read as AddAB inh -0.3, E coli growth-1 -0.1, phage Ecoli inh 12.1*, Tat transport 6.3, E coli growth-2 0.754, RecBCD conf -3.4, Ecoli viability -2.0 and AddAB phage OD -2.8.
`Cc1ccnc(NC(c2ccccc2)c2ccc3cccnc3c2O)c1` (stereo unspecified) gave phage Ecoli inh 17.1*, Tat transport -3.1, E coli growth-2 0.721, RecBCD conf 8.7, Ecoli viability 13.7 and AddAB phage OD 14.7.
O=C(N/N=C/c1ccc([N+](=O)[O-])o1)c1ccc2c(c1)OCO2 was read as phage Ecoli inh 11.1*, Tat transport -15.4, RecBCD conf 12.3*, Ecoli viability 12.3 and AddAB phage OD 102.5*.
`O=C(CON=Cc1ccccc1)Nc1c(F)c(F)c(F)c(F)c1F` gave E coli growth-2 0.731.
Screening O=C1c2ccccc2C(=O)c2c(O)c(O)cc(O)c21 returned AddAB inh 10.6, E coli growth-1 15.3*, phage Ecoli inh 12.3*, Tat transport -3.0, E coli growth-2 0.662, RecBCD conf 6.3, Ecoli viability 8.5 and AddAB phage OD 8.0.
`CC(NC(=S)NC1CCCCC1)C(c1cccs1)N1CCOCC1` (stereo unspecified) gave AddAB inh 3.2, E coli growth-1 1.4, phage Ecoli inh -2.0, Tat transport 3.3 and E coli growth-2 0.692.
N#CCCN(C(=O)COC(=O)C1=NNC(=O)CC1)c1ccccc1 was read as AddAB inh 1.0, E coli growth-1 0.4, phage Ecoli inh 11.0*, Tat transport -4.8, E coli growth-2 0.614, RecBCD conf -1.9, Ecoli viability -2.6 and AddAB phage OD -5.0.
`CCN(CC)S(=O)(=O)c1cccc(NC(=O)Nc2cccc(C(F)(F)F)c2)c1` gave AddAB inh 9.4, E coli growth-1 6.9, phage Ecoli inh 11.3*, Tat transport 13.1, E coli growth-2 0.64, RecBCD conf 2.0, Ecoli viability 4.3 and AddAB phage OD 2.0.
Screening COc1ccc(C2C=CCN(Cc3ccc(N(C)C)cc3)CC(=O)N2Cc2ccc(F)cc2)cc1 (stereo unspecified) returned E coli growth-2 0.689.
For O=C(NN=Cc1cc(Br)ccc1O)C(=O)Nc1ccccc1OC(F)(F)C(F)F the results were E coli growth-2 0.736.
For CC(=O)NCCCc1nc2ccccc2n1Cc1ccccc1F the results were AddAB inh 2.9, E coli growth-1 0.7, phage Ecoli inh 22.4*, Tat transport 1.0, E coli growth-2 0.649, RecBCD conf -1.7, Ecoli viability -0.9 and AddAB phage OD -1.2.
Oc1c(Cl)cc(Cl)c2cccnc12 was read as phage Ecoli inh 42.6*, Tat transport 4.8, E coli growth-2 0.071*, RecBCD conf 55.1*, Ecoli viability 62.2* and AddAB phage OD 50.7*.
For CCOC(=O)C1C2COc3ccc(Br)cc3C2N2C(=O)N(c3ccc(F)cc3)C(=O)[C@]12C (stereo partly specified) the results were E coli growth-2 0.713.
`O=C(CN(Cc1ccc(F)cc1)C(=O)CNS(=O)(=O)c1ccc(F)cc1)NCC1CCCO1` (stereo unspecified) gave AddAB inh 0.6, E coli growth-1 0.5, phage Ecoli inh -0.5, Tat transport -0.6 and E coli growth-2 0.677.
O=c1[nH]cc(O)c(=O)[nH]1 was read as AddAB inh 3.7, E coli growth-1 -0.7, phage Ecoli inh 2.8, Tat transport 8.8 and E coli growth-2 0.746.
CCOC(=O)C(CCC[N+](C)(CC)CC)=NO was read as E coli growth-2 0.668.
O=C(NC(Cc1c[nH]c2ccccc12)C(=O)NN=Cc1cccnc1)c1cccs1 (stereo unspecified) was read as E coli growth-2 0.655.
For O=C(CCc1ccccc1)NC(c1cccs1)c1cc(Cl)c2cccnc2c1O (stereo unspecified) the results were phage Ecoli inh 16.8*, Tat transport -12.3, E coli growth-2 0.642, RecBCD conf 8.6, Ecoli viability 9.2 and AddAB phage OD 14.2.
For Cc1ccc(NN=C2CCS(=O)(=O)c3sccc32)cc1 the results were E coli growth-2 0.709.
`Cc1nc2ccccn2c1C(=O)N/N=C/c1ccc([N+](=O)[O-])o1` gave AddAB inh 8.8, E coli growth-1 6.0, phage Ecoli inh 7.0 and Tat transport -9.8.
Screening CCc1ccccc1NC(=O)NNC(=O)c1ccc2ccccc2c1O returned AddAB inh 1.3, E coli growth-1 3.6, phage Ecoli inh 4.7, Tat transport 6.6 and E coli growth-2 0.714.
Screening CCOc1cc(C=NNC(=O)Cn2nnc3ccccc32)ccc1O returned E coli growth-2 0.725.
`CCC(=O)NC(c1ccc(OC)c(OC)c1)c1cc(Cl)c2cccnc2c1O` (stereo unspecified) gave phage Ecoli inh 15.2*, Tat transport -5.0, E coli growth-2 0.647, RecBCD conf 5.9, Ecoli viability 8.7 and AddAB phage OD 15.1.

Compound activity (PubChem)
